The supplement of paper PMC13094657
Where a name gives a salt, the structure may show the parent alone. ± gives the standard deviation of the averaged measurements.

How the values were obtained:
MDA-MB-231 [1] = test: cell viability relative to vehicle unstimulated control (fraction); higher = more viable cells; details: pre-treatment time: 18 h then 24 h IFNg/TNF
MDA-MB-231 [2] = test: kynurenine production, fold change vs DMSO IFNg/TNF control; higher = more kynurenine produced (less inhibition); details: pre-treatment time: 18 h then 24 h IFNg/TNF
Summary of the method: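 Fold change over cytokine-stimulated vehicle wells on the same plate is the measure used for kynurenine production, averaged across duplicate plates in the first screening round. MDA-MB-231 cells, seeded 24 h beforehand at 7 × 10^4/well in 96-well plates, were pre-treated 18 h with each natural product in 0.1% DMSO and stimulated 24 h at 37°C with IFNγ (1 U/ml) and TNF (6.25 ng/ml). Supernatants were read at 492 nm following trichloroacetic acid and p-dimethylaminobenzaldehyde treatment, against 0–100 μM standards.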
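Wherever cell viability relative to vehicle unstimulated control is given: viability of the cells left after supernatant collection, read with Deep Blue dye added for 4 h, as absorbance at 570 nm minus 600 nm.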

Row | SMILES | cell viability (MDA-MB-231 [1]) | kynurenine production (MDA-MB-231 [2])
1 | COc1cc2c(cc1OC)-c1c(OC)c(OC)cc3c1[C@H](C2)N(C)CC3 [(S)-Glaucine (commercial standard)] | 1.07 ± 0.065 | 0.852 ± 0.067
2 | O=C1C=C2C=C[C@@H]3C[C@@]2(O1)[C@H]1CCCCN31 [Securinine] (compound dose: 10 uM) | 0.89 | 0.213 ± 0.096
3 | CC(C)=CCC[C@](C)(O)[C@H]1CC[C@]2(C)[C@@H]1[C@H](O)C[C@@H]1[C@@]3(C)CC[C@H](O)C(C)(C)[C@@H]3[C@@H](O[C@@H]3O[C@H](CO)[C@@H](O)[C@H](O)[C@H]3O)C[C@]12C [Ginsenoside Rh1] (compound dose: 10 uM) | 0.999 ± 0.025 | 0.852 ± 0.15
4 | COc1cc2c(cc1OC)-c1c3c(cc4c1[C@H](C2)N(C)CC4)OCO3 [Dicentrine] (compound dose: 10 uM) | 0.83 ± 0.043 | 0.432 ± 0.0093
5 | CC1=C[C@]23C(=O)[C@@H](C=C(COC(=O)c4ccccc4)[C@@H](O)[C@]2(O)[C@H]1OC(=O)c1ccccc1)[C@H]1[C@@H](C[C@H]3C)C1(C)C [Ingenol 3,20-dibenzoate] (compound dose: 10 uM) | 1.05 ± 0.061 | 0.6413 ± 0.0018
6 | C=C1[C@H](OC(C)=O)[C@@H](OC(=O)c2ccccc2)[C@@H](OC(C)=O)C(C)(C)[C@H]2O[C@](O)([C@@H](C)C2=O)[C@@]2(OC(C)=O)C[C@H](C)[C@H](OC(C)=O)[C@@H]2[C@H]1OC(C)=O [Kansuinine A] (compound dose: 10 uM) | 0.934 ± 0.028 | 0.709 ± 0.031
7 | CC(C)[C@]12O[C@H]1[C@@H]1O[C@]13[C@]1(O[C@H]1C[C@H]1C4=C(CC[C@@]13C)C(=O)OC4)[C@@H]2O [Triptolide] (compound dose: 10 uM) | 0.64 ± 0.034 | 0.152 ± 0.021
8 | COc1ccc2c3c1O[C@H]1CC(=O)C=C[C@@]31CCN(C)C2 [Galanthaminone] (compound dose: 10 uM) | 0.953 ± 0.034 | 0.7845 ± 0.0068
9 | CC(=O)O[C@H]1[C@H]2[C@@H](OC(=O)Cc3ccccc3)[C@@H](C)C[C@]2(OC(C)=O)C(=O)/C(C)=C/[C@@H]2[C@H](CC[C@@]13CO3)C2(C)C [Euphorbiasteroid] (compound dose: 10 uM) | 0.981 ± 0.059 | 0.997 ± 0.02
10 | C=C1CC[C@H]2[C@@H](/C=C(\C)C(=O)[C@@]3(O)C[C@H](C)[C@H](O)[C@@H]3[C@@H]1O)C2(C)C [Lathyrol] (compound dose: 10 uM) | 1.08 ± 0.11 | 0.849 ± 0.095
11 | COc1cc([C@@H]2c3cc4c(cc3C[C@H]3COC(=O)[C@@H]32)OCO4)cc(OC)c1OC [4-deoxypodophyllotoxin] (compound dose: 10 uM) | 0.814 ± 0.042 | 0.623 ± 0.19
12 | C[C@@]12C[C@@H](c3ccoc3)OC(=O)[C@@H]1CC[C@]1(C)[C@H]2[C@@H]2C=C[C@@]1(O)C(=O)O2 [Columbin] (compound dose: 10 uM) | 0.9915 ± 0.0091 | 0.882 ± 0.2
13 | C[C@@]1(C(=O)O)CC[C@]2(C)CC[C@]3(C)C4=CC(=O)c5c(cc(O)c(O)c5C=O)[C@]4(C)CC[C@@]3(C)[C@@H]2C1 [Demethylzeylasteral] (compound dose: 10 uM) | 0.786 ± 0.1 | 0.294 ± 0.022
14 | CN[C@H]1CCc2cc(OC)c(OC)c(OC)c2-c2ccc(OC)c(=O)cc21 [Demecolcine (colcemid)] (compound dose: 10 uM) | 0.847 ± 0.13 | 0.486 ± 0.099
15 | CN1[C@@H]2C[C@@H](OC(=O)[C@H](CO)c3ccccc3)C[C@H]1[C@@H]1O[C@@H]12 [Scopolamine hydrobromide] (compound dose: 10 uM) | 0.983 ± 0.025 | 0.811 ± 0.067
16 | C=C1CC[C@H]2[C@@H](/C=C(\C)C(=O)[C@@]3(OC(C)=O)C[C@H](C)[C@H](OC(=O)Cc4ccccc4)[C@@H]3[C@H]1OC(C)=O)C2(C)C [Deoxy euphorbia factor L1] (compound dose: 10 uM) | 1.07 ± 0.074 | 0.9513 ± 0.0042
17 | CC(C)=CCC[C@](C)(O)[C@H]1CC[C@]2(C)[C@@H]1[C@H](O)C[C@@H]1[C@@]3(C)CC[C@H](O[C@@H]4O[C@H](CO)[C@@H](O)[C@H](O)[C@H]4O)C(C)(C)[C@@H]3CC[C@]12C [Ginsenoside Rh2] (compound dose: 10 uM) | 0.908 ± 0.049 | 0.84 ± 0.19
18 | C=C[C@@H]1C2=CCOC(=O)C2=CO[C@H]1O[C@@H]1O[C@H](CO)[C@@H](O)[C@H](O)[C@H]1O [Gentiopicroside] (compound dose: 10 uM) | 0.981 ± 0.0079 | 0.904 ± 0.09
19 | O=C([O-])c1ccc[n+]([C@@H]2O[C@H](CO)[C@@H](O)[C@H]2O)c1 [Nicotinic acid riboside] (compound dose: 10 uM) | 0.784 ± 0.36 | 0.364 ± 0.35
